Assay outcomes from PubChem BioAssay.
TR SRC2 fluor cs – counter-screen for TRb-SRC2 inhibitors: fluorescence interference; TRb/SRC2 Texas Red total fluorescence interference; 280,000 tested, 0.29% active; Potency, µM (titrated, usually from 106 µM), inactives show at the top dose fluorescence change, negative = quenching; active = well fitted curve in either direction with a large enough effect; inconclusive = small, poorly fitted or top-dose-only effect
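Human TRb ligand-binding domain at 0.6 uM with 20 nM Texas Red SRC2 peptide in Tris buffer containing 1 uM T3 and 5% DMSO, incubated with compound 5 h at ambient temperature. Total fluorescence (555/632 nm) calculated as parallel + 2 × perpendicular.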
Tau FP inhib – inhibitors of human tau fibril formation; P10636; Potency, µM (highest dose often 57.7 µM), for the others: at the highest dose activity, negative = inhibition, usual class: inhibitors; K18 P301L tau heparin fibrillization, Alexa594 FP, 6 h; 280,000 tested, 0.39% active; note: nearly all actives have a fitted effect of over 55% in size
Target sequence (P10636 561-689 P618L limits assumed): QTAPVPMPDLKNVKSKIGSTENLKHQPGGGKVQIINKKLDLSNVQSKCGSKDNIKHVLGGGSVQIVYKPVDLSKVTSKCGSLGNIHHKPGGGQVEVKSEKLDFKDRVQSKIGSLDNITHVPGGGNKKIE
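K18 P301L tau (15 uM unlabeled/0.24 uM Alexa 594-labeled, final) + compound + heparin 20 uM final; 100 mM NaOAc pH 7; 6 hr 37 C; ThT 30 uM final added, 1 hr RT; FP ex 555/em 632 nm.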
TRb SRC2 PPI – inhibitors of human thyroid hormone receptor beta-SRC2 interaction; Potency, µM (series often up to 106 µM), for inactives: at the highest dose activity change, negative = inhibition, most hits filed as inhibitors; P10828; TRbeta-SRC2 peptide binding, fluorescence polarization; receptor liganded with 1 µM T3; 280,000 tested, 0.065% active;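 note: plate controls were bound peptide for no effect and peptide without receptor for full effect; nearly all actives have a fitted effect of over 50% in size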
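Human TRb LBD (0.6 uM) plus Texas Red-labeled SRC2 peptide (20 nM), 1uM T3, 5% DMSO, 5 hr at ambient temperature. Decreased polarization (555/632 nm) flags inhibition; data normalized to free and bound peptide controls.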
Tau fluor cs – counter-screen for tau fibril formation inhibitors; tau K18 P301L Alexa594 fluorescence, heparin fibrillization; Potency, µM (series often up to 57.7 µM), for the others: top-dose activity change, negative = decrease; 280,000 tested, 0.93% active; note: nearly all actives have a fitted effect of over 55% in size
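Human K18 P301L tau (15 uM unlabeled plus 0.24 uM Alexa 594-labeled, final) in 100 mM sodium acetate pH 7 was mixed with compound and 20 uM heparin and incubated 6 hr at 37 C.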
Tau fibril ThT – blocks human tau fibril formation measured by thioflavin T; P10636; recombinant tau K18 P301L (four-repeat tau fragment), heparin-induced fibrillization, ThT fluorescence; Potency, µM (doses to about 57.4 µM), inactives show at the highest dose activity, negative = inhibition, most hits filed as inhibitors; 270,000 tested, 2.1% active; note: nearly all actives have a fitted effect of over 55% in size
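Aggregation was driven by heparin (20 uM final) acting on recombinant tau […] bearing P301L in 100 mM sodium acetate pH 7; fibrils were detected with Thioflavin T.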
Numbers without * were called inactive; ? = inconclusive; nt = no result given; [ ] = another dose, or the depositor's remark. Only some compounds are listed: those with a hit (about 3% of all), similar ones and a draw of the others. Unless noted, calls come from the whole dose curve; as a rule, active = well fitted curve in the direction sought with a large enough effect; inconclusive = small, poorly fitted or top-dose-only effect, or another doubt; inactive = no such curve, though single readings can be large; an effect the other way counts as inactive or inconclusive. Unless noted, % is set by controls: 0 for no effect and ±100 for the full control effect; potency is the fitted concentration of half-maximal effect.

SMILES	TR SRC2 fluor cs	Tau FP inhib	TRb SRC2 PPI	Tau fluor cs	Tau fibril ThT
C=CCOc1ccc(/C=C2\SC(=S)N(C(C(=O)O)c3ccccc3)C2=O)cc1 (stereo unspecified)	-1.0%	-5.6%	-0.1%	-4.1%	22.4µM*
CCCN1C(=O)S/C(=C/c2ccc(N3CCOCC3)o2)C1=O	-3.5%	?	2.9%	?	?
CCOC(=O)/C(=C\c1cccc(O)c1)c1nc2sc(C)c(C)c2c(=O)[nH]1	-0.5%	?	3.1%	-16.2%	20µM*
C=C(C)COc1ccc(-c2[nH]ncc2-c2ccc(Br)cc2)c(O)c1	-3.5%	28.2µM*	-4.8%	10µM*[quencher]	?
O=C1/C(=C/c2ccc([N+](=O)[O-])cc2)C=C(c2ccccc2)N1c1ccc(O)cc1	-2.6%	-4.6%	-7.4%	11.2µM*[quencher]	5.62µM*
CCCC(=O)Oc1c(Sc2ccc(C)cc2)c(C)nn1-c1ccccc1	-2.0%	?	1.3%	-28.4%	25.1µM*
CCNC1=C(Cl)C(=O)c2ccccc2C1=O	-10.9%	-3.7%	1.3%	?	17.8µM*
CC(C)Cn1nnnc1S(=O)(=O)Cc1ccccc1	-1.0%	?	-2.6%	-1.2%	-4.8%
COc1cc(CNc2nc3ccccc3n2C)cc(OC)c1OC	-0.5%	2.5%	0.6%	3.3%	2.5%
O=C(O)c1cc(N/N=C/c2ccc(OCc3ccccc3)cc2)ccc1Cl	-3.2%	4.1%	-7.8%	-1.1%	-0.1%
Cc1[nH]n(-c2ccccc2)c(=O)c1C=Nc1ccc(S(=O)(=O)N=C(N)N)cc1	1.4%	-3.9%	2.1%	-14.5%	nt
CCCCC[n+]1ccn(C2=C([O-])c3ccccc3C(=O)/C2=N\S(=O)(=O)c2ccc(Cl)cc2)c1	1.0%	-3.2%	-1.3%	-15.5%	?
O=C1NN(c2ccccc2)C(=O)/C1=C\c1ccc(-c2cc([N+](=O)[O-])ccc2O)o1	?	?	11.9%	7.94µM*[quencher]	3.55µM*
COc1ccccc1NS(=O)(=O)c1cc([N+](=O)[O-])ccc1N/N=C/c1c(C)[nH]c2ccccc12	-0.8%	?	-2.3%	6.31µM*[quencher]	3.16µM*
O=C1c2ccccc2C(=O)N1/N=C/c1ccc(O)c(O)c1O	?	6.31µM*	3.0%	?	3.98µM*
Cc1cc(/C=N/Nc2nc(N)ncc2[N+](=O)[O-])c(C)n1-c1ccccc1F	-0.3%	5.7%	-2.0%	-24.2%	15.8µM*
Cc1ccc(S(=O)(=O)Nc2ccc(NC(=O)Nc3ccc(F)cc3F)cc2)cc1	-0.3%	?	2.0%	11.2µM*[quencher]	-5.2%
Cc1ccc(OCc2nc(-c3ccc(C(=O)N4CCN(c5cccc(C(F)(F)F)c5)CC4)cc3)oc2C)cc1	-6.7%	8.4%	9.7%	-12.8%	-14.0%
Cc1nc2sccn2c(=O)c1S(=O)(=O)NCc1ccc(F)cc1	0.0%	-7.8%	-8.7%	-10.2%	-6.9%
COC(=O)/C(=C\c1ccc(O)cc1)c1nc2ccccc2[nH]1	-0.9%	7.2%	-1.1%	-11.0%	?
COc1ccc(NC(=O)O/N=C2/CCCc3ccc(OC)cc32)cc1	-5.8%	?	5.4%	?	14.1µM*
COc1ccccc1NC(=O)C1=C(C)Nc2c(C(=O)Nc3ccc(C)cc3)cnn2C1c1cccc(OC)c1OC (stereo unspecified)	-4.8%	-7.9%	1.2%	-24.6%	-9.1%
Cc1cc(/C=C2/SC(=O)NC2=O)c(C)n1-c1ccc(N2CCOCC2)cc1	0.8%	1.1%	-4.7%	-3.6%	-14.1%
CCCCCOc1ccc(/C=C/C(=O)Nc2sc3c(c2C(=O)OCC)CCC3)cc1OC	-11.2%	4.2%	-7.2%	-3.4%	-17.0%
CCN1CC2=C(OC(N)=C(C#N)C2c2cccs2)/C(=C\c2cccs2)C1 (stereo unspecified)	0.5%	-13.0%	-7.0%	?	14.1µM*
